This is an account of results in PubChem BioAssay (NCI).

This is part of a sample that, as a whole, favours compounds with a hit. Of some 83,000 tested, about 20% had one in any assay.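 Each cell line was grown in a 96-well plate and treated with one concentration of compound for 48 hours. Values below 10 were considered active.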 Values without a mark were called inactive. Activity calls are given as the source filed them.

In this assay the test system is CAKI-1 renal. The assay can be described thus: NCI-60 one-dose screen, 48 h (100 = growth as untreated, 0 = no growth, -100 = all killed). The following applies: 10 µM unless noted. As for the experimental part: Growth inhibition of the CAKI-1 human tumor cell line is measured as a screen for anti-cancer activity. Cells are grown in 96 well plates and exposed to the test compound for 48 hours. Compounds are tested at a single concentration, which is 10^-5 M for most compounds. The reported endpoint is percent growth (GI% or GIPRCNT), where numbers from 0 - 100% represent growth inhibition, and numbers from -100% - 0 represent cell death. For example, a value of 40 represents 60% growth inhibition. A value of 0 means no net growth occurred over the course of the experiment. A value of -40 indicates 40% of cells at the beginning of the experiment died by the end of the experiment. A value of -100 means all cells are dead at the end of the experiment.
NCI-60 Human Tumor Cell Lines Screen was performed using the standard one-dose NCI protocol, which is described in more detail at https://dtp.cancer.gov/discovery_development/nci-60/default.htm.
Compounds with GIPRCNT values below 10 were considered active. Activity score was based on GIPRCNT using the following formula: […]
Score is 0 for GIPRCNT values of 100 or above, 50 for GIPRCNT values of 0, and 100 for GIPRCNT values of -100.
As for `C=CC(=O)OC1CCC(C(C)(C)CC)CC1` (stereo not given), the growth is 115%.

Turning to `CCc1ccccc1C(=O)N(CC)CC`, the growth was 99.7%. With `OCCc1ccc(Cl)cc1`, the growth is 92.7%.

Consider `O=C(NC(=S)N1CC=CCC1)c1ccccc1`, for which the growth was 105%. The result for `OCC(O)COc1ccc(Cl)cc1Cl` (stereo not given) reads 96%. Regarding `C=CCC(OC(C)=O)c1ccc(OC)c(OC)c1` (stereo not given), the growth is 92.3%. The result for `O=C1C=C[C@H](O)[C@@]2(CO)O[C@@H]12` reads 40%. With `CCNC(=O)Oc1ccc[nH]c1=O`, the growth was 95.1%. The value for `C=C(C)[C@@H]1CC[C@]2(CO)CC[C@]3(C)[C@H](CC[C@@H]4[C@@]5(C)CC[C@H](O)C(C)(C)[C@@H]5CC[C@]43C)[C@@H]12` was 72.6%; that for `CC(C)(C)CC1(C)NC(=O)NC1=O` (stereo not given) was 102%; that for `CN(C)c1ccc2nc3ccc(=[N+](C)C)cc-3oc2c1` was 70.3%. The value for `C=COC(=O)C(C)(C)C` was 92.2%. For the molecule `CC(=O)NNC(=S)N/C=C/c1c(C)ccc([N+](=O)[O-])c1[N+](=O)[O-]`, the growth was 98.8%. Consider `CCN(C(C)=O)c1ccc([N+](=O)[O-])cc1`, for which the growth is 102%. The value for `O=C(OCC1CCCO1)c1ccc([N+](=O)[O-])cc1` (stereo not given) was 106%. Take `CS(=O)CC(=N\O)/C(CS(C)=O)=N\O` (stereo not given): the growth was 91.2%. The result for `CC1(c2ccccc2)CO1` (stereo not given) reads 107%; that for `CCN(C(=O)Nc1ccccc1Cl)c1ccccc1`, 96.2%; that for `N#CCCN1C(=O)CCC1C(=O)O` (stereo not given), 102%. The result for `CCOC(=O)C1(N)CCCCC1` reads 88.2%; that for `CC(=O)Nc1ccc(O)c(C)c1`, 97.5%; that for `Clc1cccc(Cl)c1CSc1nc2ccccc2n2cccc12`, 70.5%. As for `COc1ccc(C(=O)/C(=N/Nc2ccccc2)c2ccc(OC)cc2)cc1`, the growth is 73.9%. The value for `O=C(O)c1ccc([N+](=O)[O-])cc1S(=O)(=O)O` was 110%; that for `CC(=O)OC(C)c1cccc(C#N)c1` (stereo not given) was 101%.

On to `CC(C)C1CCC(C)C(O)C1` (stereo not given), for which the growth was 98%. The result for `CC(C)c1ccccc1NC(=O)N1CCC(C(C)C)CC1` reads 92.3%; that for `CCCCCCCCNC(=O)C(C)C`, 99.1%. The result for `CNc1ccccc1C(N)=O` reads 81.4%. On to `CC1(C)C2CCC1(C)C1(C2)OCCS1` (stereo not given), for which the growth is 87.2%. The value for `CCOc1ccc(NC(=S)N2CCC(CCCC3CCN(C(=S)Nc4ccc(OCC)cc4)CC3)CC2)cc1` was 69.7%. The value for `C[n+]1cc2cc3c(cc2c2ccccc21)OCO3` was 102%. On to `O=C(O)C1CSC(c2ccccc2)N1` (stereo not given), for which the growth is 105%. The value for `CCCCCC/C=C\CCCCCCCCCc1cc(O)cc(OC)c1O` was -29.1% (active); that for `CCC(/C=C\C(C)=O)CC` was 100%.

On to `O=C(NCc1ccccc1)c1cccc([N+](=O)[O-])c1`, for which the growth was 102%. The value for `O=C1C=Cc2ccccc2/C1=C/c1[nH]c(=O)[nH]c1O` was 68.7%; that for `CCOC(=O)C(=O)CC(=O)c1ccccc1` was 95.4%.

As for `c1ccc2c(NCCCN3CCN(CCCNc4c5ccccc5nc5ccccc45)CC3)c3ccccc3nc2c1`, the growth is -15.5% [100 µM] (active). As to `COC(=O)c1cccc([N+](=O)[O-])c1`, the growth is 108%.
